This is a sample that favours compounds with a hit; in the whole collection about 19% have one here.
TDP1 cell CPT: qHTS for Inhibitors of human tyrosyl-DNA phosphodiesterase 1 (TDP1): qHTS in cells in presence of CPT; chicken DT40 Tdp1-/-;hTDP1 cells + 20 nM CPT, ATP luminescence, 48 h; Potency, µM (top dose mostly 46.2 µM), without a hit: at the top dose activity change, negative = growth inhibition, most hits filed as inhibitors; 420,000 compounds, 12% hits; also: potency is read from the fitted curve at half-maximal effect; nearly all actives have a fitted effect of over 55% in size
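Cell growth measured by CellTiter-Glo luminescence after a minimum 48 h, 37 C compound exposure with 20 nM CPT in Tdp1-knockout DT40 cells stably expressing hTDP1, seeded 400/well; qHTS titration format.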
HT1080 IDH1KD tx: qHTS for induction of synthetic lethality in tumor cells producing 2HG: qHTS for the HT-1080-IDH1KD cell line | AID 686971, 2013 | Potency, µM (doses to about 46.1 µM), inactives show at the top dose activity, negative = toxicity, usual class: cytotoxic | 360,000 compounds, 2% hits | HT-1080 IDH1 knockdown viability, ATP luminescence, 48 h;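 also: potency is read from the fitted curve at half-maximal effect; 0% = DMSO wells and -100% = cell-free medium wells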
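Knockdown cells (IDH1KD HT-1080) received compounds 2 h after plating at 750 cells/well and were kept 48 h at 37 °C in 5% FBS RPMI. A CellTiter-Glo luminescence read gave % activity for curve fitting.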
IL-1B inflam inh: qHTS for Inhibitors of Inflammasome Signaling: IL-1-beta AlphaLISA Primary Screen. THP-1 LPS/ATP IL-1B secretion, AlphaLISA, 16 h; stronger effect = lower value. activity change, % at 57.5 µM. 360,000 compounds, 4.7% hits. AID 743279, 2014; in the data active = activity change below about -50%; inconclusive = mostly about -30% to -49%
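Secreted IL-1B measured by AlphaLISA bead assay after 16 h compound exposure of THP-1 cells; compounds (final up to 57.5 uM) added 1 h before LPS (250 ng/mL) and ATP (1.25 mM) stimulation; lower signal means less secretion.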
ELG1 repair inh: qHTS screen for small molecules that inhibit ELG1-dependent DNA repair in human embryonic kidney (HEK293T) cells expressing luciferase-tagged ELG1; 330,000 compounds, 2.3% hits; HEK293T ELG1-luciferase reporter, luminescence, 16 h; DNA damage induced by 5-fluorouridine; Potency, µM (top dose mostly 46.1 µM), inactives show top-dose activity change, negative = inhibition, most hits filed as inhibitors; also: potency is read from the fitted curve at half-maximal effect; nearly all actives have a fitted effect of over 55% in size
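DMSO vehicle served as the neutral condition. Each well held 2,000 cells given 5-fluorouridine plus compound; after 16 hr at 37 °C/5% CO2, ONE-Glo was added and luciferase measured 30 min later.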
TDP1 cell noCPT: qHTS for Inhibitors of human tyrosyl-DNA phosphodiesterase 1 (TDP1): qHTS in cells in absence of CPT; DT40 Tdp1-/- hTDP1 cells, no CPT, ATP luminescence, 48 h; Potency, µM (titrated, usually from 46.2 µM), for the others: top-dose activity change, negative = growth inhibition, actives largely listed as inhibitors; 420,000 compounds, 15% hits; AID 686978, 2013; also: potency is read from the fitted curve at half-maximal effect; nearly all actives have a fitted effect of over 55% in size
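Luminescent ATP content (CellTiter-Glo) served as the growth readout. Knockout chicken DT40 cells expressing human TDP1 were exposed to compounds without camptothecin for a minimum 48 hr at 37 °C.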
HT1080-NT tox: qHTS for induction of synthetic lethality in tumor cells producing 2HG: qHTS for the HT-1080-NT fibrosarcoma cell line | HT-1080-NT fibrosarcoma viability, CellTiter-Glo ATP luminescence, 48 h | Potency, µM (series often up to 46.1 µM), for inactives: at the top dose activity, negative = less viability, usual class: cytotoxic | 360,000 compounds, 1.6% hits | AID 686970, 2013;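 also: NT is the 2HG producing partner of a matched IDH1 knockdown line; potency is read from the fitted curve at half-maximal effect; 0% = DMSO-treated cells and -100% = media-only wells without cells; nearly all actives have a fitted effect of over 55% in size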
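Toxicity toward the 2HG-producing NT line was scored as %Activity, normalised to DMSO and no-cell wells, from CellTiter-Glo luminescence after 48 hours' treatment.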
* hit, by the source's call; u = inconclusive; x = no result given; [ ] = another dose, or the depositor's remark. Unless noted, calls follow the shape of the dose curve; as a rule, active = well fitted curve in the direction sought with a large enough effect; inconclusive = small, poorly fitted or top-dose-only effect, or another doubt; inactive = no such curve, though single readings can be large; an effect the other way counts as inactive or inconclusive. Unless noted, % is scaled to controls: 0 for no effect and ±100 for the full control effect.

SMILES | TDP1 cell CPT | HT1080 IDH1KD tx | IL-1B inflam inh | ELG1 repair inh | TDP1 cell noCPT | HT1080-NT tox
CCCNC(=O)c1ccc(N2CCC3(CC2)CC(c2ccccc2)=NO3)c(NC(=O)Cc2ccc(F)cc2)c1 | u | -9% | 3 | 21µM* | 18µM* | 2%
Cn1c(=O)c2c3c(sc2n2cnnc12)CCC3 | -26% | -2% | 33 | 2% | -24% | -3%
O=C1CCCC2=C1C(c1cccs1)Nc1ccc3ncccc3c12 (stereo not given) | 16µM* | u | 17 | 19% | u | u
Cc1cc(C)n(-c2ncc(C#N)cn2)n1 | 3% | 8% | 8 | 6% | -1% | 5%
CCN1CCN(c2sc(S(=O)(=O)CC)nc2S(=O)(=O)c2ccc(C)cc2)CC1 | -4% | -5% | -28 | x | -7% | 3%
Cc1ccccc1S(=O)(=O)N1C[C@H]2CON(C)[C@H]2C[C@H]1c1cccc(-c2ccccc2)c1 | u | -3% | -10 | x | 23µM* | 4%
CN(C)CCNc1ncnc2c1ncn2[C@H]1CN(Cc2ccco2)C[C@@H](CO)O1 | -21% | 0% | 15 | x | -13% | 24%
COc1cc(OC)cc(C(=O)Nc2ccc3nc(N4CCC(C)CC4)cc(C)c3c2)c1 | 9.2µM* | x | x | x | 4.6µM* | x
O=C1CC(c2ccccc2)c2c(n3ncnc3[nH]c2=O)N1 (stereo not given) | -2% | x | x | x | 3% | x
C=CCSc1nc2ccccc2c(=O)n1Cc1ccccc1 | 23% | 0% | 0 | u | -10% | 14%
OCCNCCCOc1cccc(Cl)c1Cl | 0.19µM* | x | x | x | 0.21µM* | x
O=C(NCC(c1ccc(F)cc1)N1CCOCC1)c1cccc(Br)c1 (stereo not given) | u | 0% | u | 2% | u | -1%
O=C(COC(=O)/C=C/c1ccc(F)cc1)NCc1ccc2c(c1)OCO2 | -6% | 11% | 4 | 2% | -3% | 10%
COc1ccc2c(CN3CCN(c4ccccc4F)CC3)cc(=O)oc2c1 | u | 11% | 9 | x | u | 29%
CCCC(C(=O)NC1CCCC1)N(Cc1ccc2c(c1)OCO2)C(=O)c1snc(C(N)=O)c1N (stereo not given) | u | -3%[9.24 µM] | -53* | u | u | -19%
CCC1=C(NCc2ccccc2)COC1=O | -7% | 4% | 21 | x | -18% | 7%
COC(=O)c1ccccc1NC(=S)NC(=O)c1ccc2ccccc2c1 | u | 11% | 0 | u | u | 4%
CCn1nc(C)c(CCN(C)C(=O)Nc2cc(Cl)c(OC)cc2OC)c1C | -11% | x | x | x | u | x
CCCN1C2CCCC1CC(NC(=S)Nc1ccc(OC)cc1)C2 (stereo not given) | u | 4% | -16 | -9% | 29µM* | -2%
CC1CCCCC12NC(=O)N(CC(=O)N1CCN(S(=O)(=O)/C=C/c3ccccc3)CC1)C2=O (stereo not given) | -2% | -7% | -12 | 4% | 6% | -1%
Cc1cccc(C(=O)NNC(=O)C2CCCCC2)c1O | u | -29% | 18 | x | 23µM* | 0%
CC(=O)c1ccc2c(c1)OCCOCCOCCOCCO2 | 3% | 5% | 0 | 0% | -1% | 7%
C=CCNC(=O)CSc1nc2sc3c(c2c(=O)n1CCCOC)CCC3 | -16% | -6% | 0 | -20% | -7% | -8%
CCOC(=O)CC1(C)N(S(=O)(=O)c2ccc(C)cc2)c2ccccc2N1S(=O)(=O)c1ccc(C)cc1 | u | 20% | 2 | x | 15µM* | 19%
CCOC(=O)N1CCN(CC(=O)Nc2ccc([N+](=O)[O-])cc2C(=O)Nc2ccccc2F)CC1 | 21µM* | -19% | 23 | 7.3µM* | 9.2µM* | u
SMILES | TDP1 cell CPT | HT1080 IDH1KD tx | IL-1B inflam inh | ELG1 repair inh | TDP1 cell noCPT | HT1080-NT tox
CN(Cc1ccccc1)C(=O)c1cc(-c2ccc(Br)cc2)on1 | -28% | -26% | u | u | u | 9%
CCN(CC(=O)Nc1cccc(OC)c1)C(=O)c1cccc(S(=O)(=O)N2CCc3ccccc32)c1 | 23µM* | 2% | -13 | -11% | 16µM* | 0%
O=C(COc1ccccc1Cl)NCCCNC(=O)c1cccnc1 | u | u | 7 | 0% | u | 26µM*
CN1CCN(C(=O)c2cccc(-c3cnc4cnc(-c5ccccc5Oc5ccccc5)cn34)c2)CC1 | 18µM* | 23µM* | -57* | x | 13µM* | u
C#CCOCCOCCOCCNc1nc(N2CCOCC2)nc(N2CCN(C(=O)CCCCCCCCCCNC(=O)[C@@H](CCC(=O)O)n3cc(CCCCCN)nn3)CC2)n1 | 2% | 16% | 13 | 15% | 13% | 8%
CCN1C=C(Cc2ccc(F)cc2)C2=C(C1)C(c1ccc(F)cc1)C(C#N)=C(N)O2 (stereo not given) | u | -1%[9.24 µM] | -103* | -10% | 16µM* | u
CNC(=O)N(C1=NCC(C)(C)S1)c1ccc(F)c(Cl)c1 | u | -29% | 13 | -7% | 18µM* | -18%
COc1ccccc1C(=O)C1CCCN(Cc2cccc(OCCO)c2)C1 (stereo not given) | -4% | 12% | 22 | -7% | -10% | 13%
Cc1ccc(N/C=C(\C2OC(=O)c3ccccc32)[N+](=O)[O-])c(C)c1 (stereo not given) | 1% | 0% | -77* | u | -30% | 1%
CC(Oc1cccc(Cl)c1)C(=O)NCc1ccc(S(N)(=O)=O)cc1 (stereo not given) | u | -1% | 13 | -3% | 26µM* | 10%
CCN(CC)c1ccc(S(=O)(=O)N2CCOCC2)cc1NC(=O)CNCc1ccccc1 | u | -7% | -22 | -27% | 21µM* | -1%
CCN1c2ccccc2-c2nc3ccccc3n2C1c1cccs1 (stereo not given) | 23µM* | -1% | 21 | -19% | 13µM* | -16%
COc1cccc(C2=NOC(C(=O)Nc3cc(C)nn3-c3ccccc3)C2)c1OC (stereo not given) | u | -28% | 2 | 23µM* | u | u
